Screening data (PubChem)
A selection: hits, their analogues and other compounds. The true share with any hit is near 3.9%.
BRCA1 expr up = activators of BRCA1 expression | MCF7-BRCA1-FFLuc reporter, luminescence, 48 h; response scale: scaled: vehicle 0%, 10 µM genistein 100% | Potency, µM (titrated, usually from 46.1 µM), without a hit: at the highest dose activation, hits mostly activators | hit rate 1.1% among 380,000; note: nearly all actives have a fitted effect of over 80% in size
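MCF7 cells carrying a BRCA1-firefly luciferase reporter (2000 cells/well, phenol-red free MEM) were attached for 2 h at 37 °C, then given compounds for 48 h. Luminescence was read 15 min after luciferase reagent; activity normalized to genistein (10 microM) and DMSO.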
PLK1 PBD inh = blocks phosphopeptide binding to human PLK1 polo-box domain; P53350; Plk1 PBD binding of FITC phosphopeptide, fluorescence polarization; Potency, µM, for the others: max response, negative = inhibition, most hits filed as inhibitors; hit rate 2.8% among 360,000; note: series mostly up to about 57 µM; % is set by controls: 0 for no effect and ±100 for the full control effect; nearly all actives have a fitted effect of over 65% in size
Target sequence (P53350 whole entry, looked up, the tested form may be a part): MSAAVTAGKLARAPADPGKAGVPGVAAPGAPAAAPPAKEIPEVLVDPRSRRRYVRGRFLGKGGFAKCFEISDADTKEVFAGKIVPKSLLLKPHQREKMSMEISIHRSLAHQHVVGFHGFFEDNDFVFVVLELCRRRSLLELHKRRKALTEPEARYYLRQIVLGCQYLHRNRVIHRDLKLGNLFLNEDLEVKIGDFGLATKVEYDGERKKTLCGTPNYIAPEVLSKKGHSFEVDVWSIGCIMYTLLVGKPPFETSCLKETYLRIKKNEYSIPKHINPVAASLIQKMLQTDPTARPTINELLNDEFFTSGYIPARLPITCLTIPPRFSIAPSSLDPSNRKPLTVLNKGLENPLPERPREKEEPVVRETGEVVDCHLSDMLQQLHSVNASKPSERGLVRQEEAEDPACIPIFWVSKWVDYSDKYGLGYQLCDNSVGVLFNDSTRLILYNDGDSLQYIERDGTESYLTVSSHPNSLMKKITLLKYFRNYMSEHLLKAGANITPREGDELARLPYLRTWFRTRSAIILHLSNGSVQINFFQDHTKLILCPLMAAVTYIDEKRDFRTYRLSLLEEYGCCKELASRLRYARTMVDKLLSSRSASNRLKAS
VDR inhibitor = blocks the human vitamin D receptor. hit rate 0.93% among 400,000. VDR-SRC2-3 peptide fluorescence polarization, 2 h. P11473. AID 504847. Potency, µM, without a hit: max response, negative = inhibition, actives largely listed as inhibitors; note: % is set by controls: 0 for no effect and ±100 for the full control effect
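Fluorescence polarization assay of small-molecule disruption of VDR binding to coregulator peptide SRC2-3. Compounds and controls pin-transferred, then read after 2 h incubation at ambient room temperature.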
Tb PFK inh = T. brucei PFK enzyme inhibition; O15648; T. brucei PFK, ADP-Glo luminescence; Potency, µM (highest dose often 57.5 µM), for the others: at the highest dose activity, negative = inhibition, hits mostly inhibitors; hit rate 0.17% among 330,000;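 note: 0% = uninhibited 1x PFK enzyme wells and -100% = no-enzyme wells; nearly all actives have a fitted effect of over 60% in size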
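In TEA buffer at pH 8.0 with 5 mM MgCl2, enzyme (1.25 nM) converted F6P (0.5 mM) and ATP (0.1 mM) for 45 min at room temperature. ADP product was read by luciferase luminescence.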
* hit, by the source's call; ? = inconclusive; . = not tested or not shown; ! = a repeat was not active. Calls come from the whole dose curve; as a rule, active = well fitted curve in the direction sought with a large enough effect; inconclusive = small, poorly fitted or top-dose-only effect, or another doubt; inactive = no such curve, though single readings can be large; an effect the other way counts as inactive or inconclusive. Potency is the fitted concentration of half-maximal effect.

SMILES	BRCA1 expr up	PLK1 PBD inh	VDR inhibitor	Tb PFK inh
COc1ccc(-c2csc(NC(=O)CC(C)C)n2)cc1	8.91µM*	-13.5%	5.7%	-0.9%
COc1cccc2c1ncc1c(-c3ccc(C)cc3)nn(-c3cccc([N+](=O)[O-])c3)c12	.	.	2.7%	.
O=C1NC(Cc2ccc(O)cc2)c2nc3ccc(F)cc3c(=O)n2-c2cc3ccccc3cc21 (stereo not given)	-66.1%	-2.3%	.	.
CC(=O)CSc1ncnc2sc3c(c12)CCC3	0.7%	-7.5%	-8.0%	-3.6%
CC1=CC(=O)C(C(C)C)=C/C1=N\OC(=O)c1cccc2nc(C)oc12	-1.0%	-28.6%	-15.2%	-2.5%
O=C(O)c1cc([N+](=O)[O-])c(Sc2nc3ccccc3[nH]2)c([N+](=O)[O-])c1	-33.5%	21.2µM*	?	-3.0%
Cc1ccnc(NC(=O)CNC(=O)Cc2cccc3ccccc23)c1	-17.5%	-19.0%	-6.0%	-9.5%
Cc1c(CCCC(=O)O)sc(N)c1C(=O)c1cccc(C(F)(F)F)c1	9.9%	.	89.1µM*	.
COc1ccc(-c2nc3ccc(C4=C(C)CC(=O)NN4)cc3[nH]2)cc1	.	.	-8.0%	.
CCN(c1ccc(OC)cc1)S(=O)(=O)c1nnc(NC(=O)COc2ccc(C)cc2)s1	-17.8%	-12.2%	-9.5%	16.4%
Cc1sc(NC(=O)CCl)c(C(=O)c2ccccc2)c1C	-59.5%	26.7µM*	?	0.3%
O=C(O)Cc1c[nH]c2ccc(O)cc12	0.0%	4.7%	50.1µM*!	.
Nc1ccc(Br)c2cccnc12	-48.5%	8.44µM*	-11.8%	2.2%
CCOCCOC(=O)C1=C(C)N(C)C(=O)NC1c1ccccc1Cl (stereo not given)	18.9%	3.5%	-7.3%	-1.4%
O=c1c2ccccc2[nH]c(=S)n1Cc1cccnc1	0.7%	26.7µM*	-19.5%	-6.0%
Cc1cc(/C=C(\C#N)C(=O)O)c(C)n1CC1CCCO1 (stereo not given)	-1.1%	2.99µM*	?	-4.4%
O=c1[nH]c(Cc2ccc(F)cc2)nc2scc(-c3ccc(F)cc3)c12	3.7%	5.97µM*	?	-3.9%
CCCSc1nsc(NC(=O)CCC)n1	1.41µM*	-15.5%	-0.7%	0.4%
CCn1c(OC)nc2c1c(=O)n(C)c(=O)n2C	14.7%	1.6%	-13.3%	-3.2%
CCC(=O)N[C@H]1CC[C@@H](CCn2cc(C3CC3)nn2)O[C@@H]1CO	.	-1.2%	.	.
Cc1ccccc1OCc1ccc(-c2nc(C#N)c(NCCCN(C)C)o2)o1	.	.	13.1%	.
O=C(O)c1cccc(S(=O)(=O)NCCc2ccccc2)c1	21.1%	29.9µM*	-13.8%	1.3%
O=C(NNc1nc2c(F)cccc2s1)C1COc2ccccc2O1 (stereo not given)	-34.9%	-0.8%	-12.8%	-5.1%
O=C(/C=C/c1ccccc1Cl)NCc1ccccc1	49.6%	-8.4%	-1.9%	0.3%
Cc1ccc(C(=O)Nc2ccc(N3CCOCC3)cc2)cc1	8.91µM*	-3.4%	7.5%	4.0%
SMILES	BRCA1 expr up	PLK1 PBD inh	VDR inhibitor	Tb PFK inh
CC(=O)c1cc(CN2CCN(CCC(C)C)C(CCO)C2)cs1 (stereo not given)	-23.2%	21.2µM*	?	-1.5%
COc1ccccc1NC(=O)Cc1nc(=O)[nH]c(=O)[nH]1	0.2%	3.4%	.	.
COc1cc(NC(=O)Cc2cccs2)cc(OC)c1	-2.7%	3.36µM*	-7.9%	-10.0%
Cc1ccc(C(=O)OCC(=O)Nc2ccccc2Cl)c(O)c1	-5.6%	9.47µM*	?	-12.0%
COc1ccc(S(=O)(=O)N2CCC(C(=O)N3CCCC3)CC2)cc1	-29.0%	-1.7%	12.3%	0.6%
CCOC(=O)c1c(C)oc2c1c(C(c1ccncc1)N1CCOCC1)c(O)c1ccccc12 (stereo not given)	-27.9%	10.6µM*	?	-0.9%
O=C(O)CCc1cccc2ccccc12	0.0%	.	.	.
CCc1noc(-c2ccc(N3CCC(C)CC3)c([N+](=O)[O-])c2)n1	8.91µM*	.	1.5%	.
CN(C)CCCn1c(=S)[nH]c2sc3c(c2c1=O)CCCC3	42.5%	18.9µM*	?	-5.3%
CCCCCn1cc2c(c1-c1ccc(Br)cc1)c(=O)n(C)c(=O)n2C	-18.1%	.	5.6%	.
O=C(COc1ccc(Br)cc1Cl)NC(=O)Nc1ccc2c(c1)OCCO2	11.2µM*	3.0%	11.3%	-3.7%
Cn1c(=O)c2c(ncn2CC(=O)Nc2cccc(S(=O)(=O)Nc3ccccc3F)c2)n(C)c1=O	-9.9%	29.9µM*	-19.7%	-0.2%
O=[N+]([O-])c1cc(Cl)cc(/C=N\Nc2ccccn2)c1O	-82.4%	3.36µM*	?	-4.4%
CC(C)Oc1ccc(C(=O)Nc2nc3c(s2)CC(C(C)(C)C)CC3)cc1 (stereo not given)	0.0%	.	7.3%	.
COc1cccc(-n2c(CCn3nc(C)c([N+](=O)[O-])c3C)n[nH]c2=S)c1	1.2%	-14.7%	7.4%	-17.0%
c1ccc(-n2nnc(-c3cccnc3)n2)cc1	7.94µM*	-3.2%	-4.6%	8.5%
CCNc1cc2c(cc1O)CCC1C2CCC2(C)C(O)CCC12 (stereo not given)	-13.5%	?	79.4µM*	.
CCC(=O)c1ccc(OCC(=O)c2ccc3c(c2)NC(=O)CO3)cc1	-0.4%	?	-3.3%	3.4%
NNc1ccc([N+](=O)[O-])c2[nH][nH]c(=O)c12	-10.8%	23.8µM*	.	.
COC(=O)C[C@@H]1C[C@@H]2c3cc(NS(=O)(=O)c4ccc(F)cc4)ccc3O[C@@H]2[C@@H](CO)O1	-4.1%	0.1%	.	.
Cc1ccc2c(c1)c1n[nH]c(=S)nc1n2CCc1ccccc1	-22.7%	?	?	-4.7%
O/N=C/c1ccccc1OCc1ccc(Cl)cc1	11.2µM*	-9.4%	9.0%	-1.9%
O=C(CCN1C(=O)NC2(CCCC2)C1=O)Nc1ccc(-c2nc3ccccc3s2)cc1	-34.5%	6.3%	-9.8%	3.4%
CN(C)S(=O)(=O)Oc1cc(Cl)ccc1C(=O)Nc1ccc(F)cc1F	-13.7%	23.8µM*	-14.5%	2.4%
COc1ccccc1Cc1nc(-c2ccncc2)no1	59.3%	3.4%	-4.5%	-3.2%
SMILES	BRCA1 expr up	PLK1 PBD inh	VDR inhibitor	Tb PFK inh
CC1=CC(=NOC(=O)c2cccc([N+](=O)[O-])c2)C=C(C)C1=O	-75.7%	6.7µM*	?	-1.0%
COc1cccc(C(=O)O/N=C(\N)c2ccc(C)cc2)c1	60.0%	-5.6%	-2.9%	1.5%
COc1ccc(CC(=O)N2CC(=O)Nc3ccc(F)cc3C2c2ccccc2)cc1 (stereo not given)	.	.	0.8%	.
COc1cccc(C(C)NC(=O)Cc2cccs2)c1 (stereo not given)	-2.7%	21.2µM*	?	-0.1%
CCn1cc(C(=O)N2CCN(c3ccccc3OC)CC2)c(=O)c2cc(S(=O)(=O)N3CCC(C)CC3)ccc21	2.5%	.	-11.3%	.
C=C(C(=O)c1ccccc1)C(NC(C)(C)C)c1ccccc1 (stereo not given)	-101.7%	-15.8%	?	.
Cc1ccc(SCC(=O)OCC(=O)NC2CCCCCCC2)cc1	-11.2%	-1.5%	-3.9%	0.0%
CCCCOC(=O)c1ccc(NS(=O)(=O)c2c(C)nc3scc(C)n3c2=O)cc1	.	.	2.0%	.
COc1ccccc1OCCNC(=O)c1ccc2c(c1)CCC2	11.2µM*	-14.0%	1.2%	4.0%
CCOC(=O)C1=C(O)C(=O)N(c2ccc(S(N)(=O)=O)cc2)C1c1ccc([N+](=O)[O-])cc1 (stereo not given)	15.1%	29.9µM*	-25.6%	3.0%
